High-throughput results: PubChem, National Center for Advancing Translational Sciences (NCATS)
APEX1 inh: inhibitors of human APE1 endonuclease; 350,000 compounds, 0.35% hits; AID 2517; recombinant APE1, TAMRA/BHQ-2 abasic DNA cleavage fluorescence; Potency, µM (titrated, usually from 65.8 µM), inactives show top-dose activity change, negative = inhibition, hits mostly inhibitors;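 note: plate controls were vehicle for no effect and reference inhibitor for full effect; nearly all actives have a fitted effect of over 55% in size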
Target sequence (P27695 whole entry, looked up): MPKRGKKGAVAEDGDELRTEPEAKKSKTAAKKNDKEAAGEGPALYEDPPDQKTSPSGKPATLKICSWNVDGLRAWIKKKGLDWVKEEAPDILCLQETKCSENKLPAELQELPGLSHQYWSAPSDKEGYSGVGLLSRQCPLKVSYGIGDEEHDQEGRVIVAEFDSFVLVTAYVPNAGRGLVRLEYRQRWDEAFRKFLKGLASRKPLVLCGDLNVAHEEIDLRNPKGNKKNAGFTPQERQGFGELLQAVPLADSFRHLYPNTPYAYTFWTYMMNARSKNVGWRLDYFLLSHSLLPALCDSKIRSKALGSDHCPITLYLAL
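0.75 nM APE1 + cpd, 15 min RT; start w/ 50 nM TAMRA/BHQ-2 THF-abasic dsDNA; kinetic fluor 525/598 nm ×3 reads @60 s; Δ(read3−read1); normalized to DMSO and NSC13755 control wells.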
RECQ1 helicase: blocks DNA unwinding by human RECQ1 | P46063 | AID 2549 | RECQ1 DNA unwinding, red fluorescence kinetic read | Potency, µM (top dose mostly 57.3 µM), inactives show at the highest dose activity, negative = inhibition, actives largely listed as inhibitors | 240,000 compounds, 0.54% hits;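 note: plate controls were vehicle for no effect and no enzyme for full effect; nearly all actives have a fitted effect of over 30% in size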
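RECQ1T1 50 nM; forked duplex (20 bp + 30-nt ss tails) 200 nM, ATP 2 mM final; pH 8.0, 2 mM MgCl2, 2.5 ug/ml poly(dI-dC); 15 min compound preincubation; discontinuous kinetic read over 2 h at RT.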
TRb SRC2 PPI: disrupts binding of human TR beta to SRC2; P10828; TRbeta-SRC2 peptide binding, fluorescence polarization; receptor liganded with 1 µM T3; Potency, µM (top dose mostly 106 µM), inactives show at the top dose activity change, negative = inhibition, hits mostly inhibitors; 280,000 compounds, 0.065% hits;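 note: plate controls were bound peptide for no effect and peptide without receptor for full effect; nearly all actives have a fitted effect of over 50% in size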
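Decrease in fluorescence polarization of 20 nM Texas Red SRC2 coactivator peptide flagged inhibition of its binding to 0.6 uM TRb LBD; 1 uM T3 included, incubation 5 hr, ex 555/em 632 nm.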
TexasRed fluor: counter-screen for TRb-SRC2 inhibitors: fluorescence interference | 280,000 compounds, 0.29% hits | Potency, µM (top dose mostly 106 µM), inactives show at the highest dose fluorescence change, negative = quenching | TRb/SRC2 Texas Red total fluorescence interference; active = well fitted curve in either direction with a large enough effect; inconclusive = small, poorly fitted or top-dose-only effect
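Human TRβ ligand-binding domain (0.6 uM) and Texas Red SRC2 peptide (20 nM) in Tris buffer with 1 uM T3 and 5% DMSO were incubated with pinned compound for 5 hr at ambient temperature. Total fluorescence was computed as S + 2P (555/632 nm).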
WRN helicase inh: blocks human WRN helicase; Q14191; WRN helicase unwinding, fluorescent forked duplex, kinetic; Potency, µM (series often up to 114 µM), for the others: at the top dose activity change, negative = inhibition, actives largely listed as inhibitors; 360,000 compounds, 0.46% hits; note: nearly all actives have a fitted effect of over 55% in size
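Screening of the MLSMR collection measured strand separation of a quenched forked DNA duplex (100 nM) by 20 nM WRN with 2 mM ATP, all final. Compounds were preincubated with enzyme 15 min at room temperature.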
BLM helicase inh: blocks DNA unwinding by human BLM helicase; P54132; recombinant BLM DNA unwinding, fluorescence dequenching; Potency, µM (highest dose often 56.1 µM), without a hit: top-dose activity change, negative = inhibition, hits mostly inhibitors; 350,000 compounds, 0.2% hits; AID 2528;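 note: plate controls were vehicle for no effect and no enzyme for full effect; nearly all actives have a fitted effect of over 35% in size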
An asterisk follows results filed as active; i = inactive; u = inconclusive; x = not tested or not shown; ! = a repeat was not active; [ ] = dose if it differs, or a comment. An excerpt weighted towards active compounds, which were near 0.91% of everything screened. Unless noted, calls come from the whole dose curve; as a rule, active = well fitted curve in the direction sought with a large enough effect; inconclusive = small, poorly fitted or top-dose-only effect, or another doubt; inactive = no such curve, though single readings can be large; an effect the other way counts as inactive or inconclusive. Unless noted, % is set by controls: 0 for no effect and ±100 for the full control effect; potency is the fitted concentration of half-maximal effect.

SMILES	APEX1 inh	RECQ1 helicase	TRb SRC2 PPI	TexasRed fluor	WRN helicase inh	BLM helicase inh
NCCCCNCCCN	7%	-3%	6%	-30%	-7%	69%
COc1ccc(CNC(=O)Cn2c(=O)c3cccn3c3cccnc32)cc1	x	x	6%	1%	x	8%
O=C1c2c(O)ccc([N+](=O)[O-])c2C(=O)c2c([N+](=O)[O-])ccc(O)c21	u	-29%	-7%	-12%	x	x
O=C(Nc1ccc2oc(=O)ccc2c1)c1ccc(-c2ccc(Cl)cc2)o1	27%	2%	1%	-7%	-33%[57.1 µM]	2%
O=S(=O)(O)c1cccc2c(N=Nc3ccc(O)c4ncccc34)cccc12	24µM*	x	x	x	22µM*	u
C#CCOCCOCCOCCNc1nc(N2CCN(C(=O)CCCCCCCCCCNC(=O)[C@@H](CCSC)n3cc(CCO)nn3)CC2)nc(N2CCN(C(=O)CCCCCCCCCCNC(=O)[C@H](CCC(=O)O)n3cc(CCCCCN)nn3)CC2)n1	0%	x	x	x	1%	x
C[C@@H]1CN([C@H](C)CO)C(=O)c2cccc(NS(=O)(=O)c3ccccc3)c2O[C@H]1CN(C)C	-11%	x	x	x	-3%	x
CCn1cc(C(=O)N2CCN(c3ccc(F)cc3)CC2)c(=O)c2cc(S(=O)(=O)N3CCOCC3)ccc21	x	x	-2%	1%	x	2%
CCOc1ccc(NC(=O)C2CCN(C(=O)N3CC(C)Oc4ccc(Cl)cc43)CC2)cc1 (stereo unspecified)	x	x	-16%	100µM*[quencher]	x	-9%
COc1cc(-c2cc(NC=O)c3ncc(-c4ccc(F)cc4)n3c2)cc(OC)c1OC	x	x	x	x	56µM*	x
O=C1OC2(c3ccccc31)c1cc(I)c(O)c(I)c1Oc1c2cc(I)c(O)c1I	27µM*	28µM*	u	40µM*[fluorescent]	x	22µM*
COC(=O)c1ccc(NC(=O)C(C)Sc2nc(=O)cc(N)n2CCc2ccccc2)cc1 (stereo unspecified)	x	x	-8%	18µM*[quencher]	x	-6%
CCn1cc(C(=O)NN)c(=O)c2cc(F)c(N3CCOCC3)cc21	-15%	x	x	x	89µM*	-5%
CC(CNC(=O)CC[C@H]1O[C@@H](n2cnc3c(NC(=O)c4ccccc4)ncnc32)[C@H](O)[C@@H]1O)c1ccccc1 (stereo partly specified)	x	x	x	x	-4%	x
COc1ccccc1CNS(=O)(=O)c1ccc2c(c1)CC(C)N2C(=O)C1CCC1 (stereo unspecified)	1%	x	-10%	22µM*[quencher]	-11%	-2%
NC(CO)C(=O)NNCc1ccc(O)c(O)c1O (stereo unspecified)	0.45µM*!	-21%	4%	-15%	-2%[11.6 µM]	-21%
COc1cc(C(CC(=O)N2CCCC2)c2c(OC)cc(OC)c3c(-c4ccccc4)cc(=O)oc23)cc(OC)c1OC (stereo unspecified)	u	18µM*	5%	-2%	-3%[11.6 µM]	-22%
CC1CCCN(C(=S)SCC(=O)O)C1 (stereo unspecified)	-2%	-6%	-1%[53 µM]	-1%[53 µM]	-2%	0%
CCOc1cc(/C=C2/SC(=S)N(Cc3ccccc3)C2=O)ccc1O	6%	x	x	x	35µM*	-19%
Cc1ccc(CNC(=O)Cc2ccc(-n3cccc3)cc2)cc1	-1%	-2%	-1%	1%	-7%	-6%
COc1cccc(O)c1O	2.5µM*	-30%	-5%	-2%	x	0%
CCOCCc1nn2c(=O)cc(COC(=O)C(CC)c3ccccc3)nc2s1 (stereo unspecified)	x	x	3%	-4%	x	-3%
Cc1ccc([C@H]2C[C@H](O)[C@@H](n3cc(COC(=O)c4ccccc4)nn3)CN2Cc2cccs2)cc1	x	x	x	x	6%	x
CCn1c(Cl)c(C=O)s/c1=N\S(=O)(=O)c1ccccc1	5%	-3%	-2%	1%	40µM*	-8%
CC1C(=O)N(Cc2cn(Cc3ccco3)nn2)CCS(=O)(=O)N1Cc1ccc(-c2cccnc2)cc1 (stereo unspecified)	x	x	x	x	50µM*	x
SMILES	APEX1 inh	RECQ1 helicase	TRb SRC2 PPI	TexasRed fluor	WRN helicase inh	BLM helicase inh
O=[N+]([O-])c1ccc(CNc2ccc(F)cc2)s1	18%	x	x	x	-33%	-13%
COc1ccc2c(c1)Cc1sc(NC(=O)c3ccccc3C)nc1-2	x	x	-12%	0.0028µM*[quencher]	x	-13%
CN(C)CCCN1C(=O)c2cccc3cccc(c23)C1=O	-2%	x	x	x	-3%[11.6 µM]	94%
Oc1ccc(COC2CCCC2)c2cccnc12	8%	x	x	x	x	x
OCC[C@H]1C[C@@H](O)[C@H](O)[C@@]2(CCc3ccccc3CO2)O1	43%	x	x	x	8%	x
CC(C)NC(=O)c1ccc(-n2c(-c3ccccc3)cc3c2CCCC3)cc1	x	x	-1%	-16%	x	-3%
O=C(Cc1ccccc1)Nc1cccc(N2C(=O)C=CC2=O)c1	5%	-3%	0%	0%	45µM*	0%
CCn1cc(C(=O)NCC(C)C)c(=O)c2cc(F)c(N3CCN(C)CC3)cc21	25%	-1%	1%	-2%	-16%	5%
Cc1ccc(C2CC(=O)N3CN(c4ccc(Br)cc4)CSC3=C2C#N)o1 (stereo unspecified)	1%	-3%	8%	0%	2%	-1%
O=Cc1ccccc1C=O	x	x	u	40µM*[quencher]	x	u
O=C(CN1C(=O)/C(=C2/SC(=S)N(CCS(=O)(=O)O)C2=O)c2ccccc21)Nc1cccc(C(F)(F)F)c1	u	x	x	x	18µM*	x
COc1ccc(S(=O)(=O)NCCSc2nnnn2-c2ccccc2)cc1OC	x	x	-8%	8.9µM*[quencher]	x	1%
COc1cc(OC)c2c(-c3ccccc3)cc(=O)oc2c1C(CC(=O)N1CCCC1)c1ccc(N(C)C)cc1 (stereo unspecified)	8%	-13%	4%	-3%	x	-10%
Cn1cc(C(c2ccccc2OCC(=O)O)c2cn(C)c3ccccc23)c2ccccc21	34%	x	x	x	79µM*	-3%
O/C=c1\ccc2cccc3nc(C(F)(F)F)nc1c23	-27%	x	x	x	79µM*	14µM*
Cc1cc(C)n2c(Nc3ccc(Cl)cc3)c(-c3ccsc3)nc2n1	x	x	1%	1122µM*[quencher]	x	-5%
Cc1cccn2c(=O)c(C(=O)NCCCN3CCCCC3C)c(O)nc12 (stereo unspecified)	6%	x	-1%	18µM*[quencher]	-9%	-7%
CC(=O)N[C@@H](Cc1c[nH]c2ccccc12)C(=O)OCC(=O)Nc1ccc(S(=O)(=O)N(C)C)cc1	-7%	11%	2%	-1%	-1%	-5%
O=C1C(Cl)=C(NS(=O)(=O)c2ccc([N+](=O)[O-])cc2)C(=O)c2ccccc21	-3%	12%	7%	-3%	79µM*	-11%
O=C1NN(c2ccc(Cl)cc2)C(=O)/C1=C\c1ccc(-c2cccc(C(=O)O)c2)o1	7.9µM*	u	7%	-26%	u	-26%
COc1ccccc1NC(=O)c1c(NCc2sccc2C)sc2c1CCCCC2	x	x	2%	-2%	x	-5%
